# Reference: PubChem BioAssay (NCATS)
# Several values for one entry are separate records, joined by “and”; a condition that tells them apart may be missing. Equal entries are not always repeated. Results filed as inconclusive are left out. Unmarked numbers belong to inactive results. Calls come from the whole dose curve; as a rule, active = well fitted cell-killing curve with a large enough effect in the repeat runs; inconclusive = weak or mixed curves; inactive = flat fitted curve, though single readings scatter.
# Assay: qHTS assay for small molecule agonists of the antioxidant response element (ARE) signaling pathway measured by Nrf2-dependant transcriptional activity - cell viability counter screen (AID 720653)
# Settings: ARE-bla HepG2 viability, CellTiter-Glo ATP luminescence, 16 h; hits give low values
# Source text: National Center for Advancing Translational Sciences [NCATS] NIH Chemical Genomics Center [NCGC] U.S. Environmental Protection Agency [EPA] National Institutes of Environmental Health Sciences [NIEHS] National Toxicology Program [NTP] Assay Overview: Oxidative stress has been implicated in the pathogenesis of a variety of diseases ranging from cancer to neurodegeneration. The antioxidant response element (ARE) signaling pathway plays an important role in the amelioration of oxidative stress. The CellSensor ARE-bla HepG2 cell line (Invitrogen) can be used for analyzing the Nrf2/antioxidant response signaling pathway. Nrf2 (NF-E2-related factor 2) and Nrf1 are transcription factors that bind to AREs and activate these genes. The CellSensor ARE-bla HepG2 cell line contains a beta-lactamase reporter gene under control of the Antioxidant Response Element (ARE) stably integrated into HepG2 cells. The activation of the report gene under culture conditions can be detected by fluorescence intensity. The cytotoxicity of the compounds against the ARE-bla HepG2 cell line was quantified by measuring the intracellular ATP content.
# Assay Protocol Summary: ARE-bla HepG2 cells were dispensed at 2,000 cells/5 ul/well in 1536-well black wall/clear bottom plates using a Multidrop Combi (ThermoFisher Scientific, Waltham, MA) dispenser. After the assay plates were incubated at 37C/5% CO2 for 5 hrs, 23 nL of compounds dissolved in DMSO, positive controls or DMSO only was transferred to the assay plate by a pintool work station (Kalypsys, San Diego, CA). The plates were incubated at 37C/5% CO2 for 16 hrs. After 1 uL of LiveBLAzer B/G FRET substrate was added using a Flying Reagent Dispenser (FRD) (Aurora Discovery, San Diego, CA), the assay plates were incubated at room temperature for 2 hrs. The fluorescence intensity was measured by an Envision (PerkinElmer, Shelton, CT) plate reader. Cell viability using CellTiter Glo viability assay (Promega, Madison, WI) was also measured by adding 4 ul/well of CellTiter-Glo reagent into the same assay plate using a FRD. After 30 min incubation at room temperature, the luminescence intensity in the plates was measured using a ViewLux (PerkinElmer) plate reader.
# % is set by controls: 0 for no effect and ±100 for the full control effect.
row,Structure (SMILES),max response
1,CC(C)(OOC(C)(C)c1ccccc1)c1ccccc1,-15.2% and -2.58%
2,Oc1cc(Cl)cc(Cl)c1,-11.3%
3,CCCCC#N,-5.38%
4,c1ccoc1,9.49%
5,O=C(Cc1ccccc1)OCc1ccccc1,-10.2%
6,Oc1cc(Cl)c(Cl)c(Cl)c1,-10.7%
7,OC[P+](CO)(CO)CO,-17.6% and -11.9%
8,c1ccc(C2CO2)cc1 (stereo not given),-5.33%
9,CN(C)c1ccccc1,12.1%
10,CC(=O)CCC(C)=O,0.0815%
11,CC(C)OC(=O)Cc1ccccc1,-4.02%
12,CC(C)(Cl)[N+](=O)[O-],-1.78%
13,S=C1NCCN1,4.7% and 5.28%
14,O=c1ccc(=O)[nH][nH]1,27.2% and 14.4%
15,COC(=O)c1ccccc1N,-7.9%
16,Nc1ccc([N+](=O)[O-])cc1[N+](=O)[O-],-10.3%
17,CCCC[N+](=O)[O-],-1.65%
18,CC(=O)[O-].CC(=O)[O-].CC(=O)[O-].[Cr+3],2.78%
19,Cl/C=C/Cl,1.77%
20,O=Cc1ccc2c(c1)OCO2,2.8%

row,Structure (SMILES),max response
1,CC(C)CON=O,3.18%
2,C=CC(=O)OCCO,-2.67%
3,CC[N+](=O)[O-],9.27%
4,Nc1c(Br)cc([N+](=O)[O-])cc1[N+](=O)[O-],13.3%
5,COC(C)(C)C,4.13%
6,Nc1c(Cl)cc([N+](=O)[O-])cc1Cl,8.8% and -9.21%
7,O=[N+]([O-])/C=C/c1ccccc1,-1.14%
8,Brc1cccc(-c2ccccc2)c1,-6.68%
9,c1ccc(Nc2ccc(Nc3ccccc3)cc2)cc1,-13.9%
10,Nc1ccc2ccccc2c1,-2.01%
11,Nc1ccc(Cc2ccc(N)cc2)cc1,-0.954% and 9.87%
12,CC(C)CC(C)N (stereo not given),0.53%
13,COc1ccccc1N,6.75%
14,CC(C)[C@]12CC(=O)[C@H](C)[C@H]1C2,-4.23% and -2.13%
15,CCOP(=O)(OCC)OCC,-1.09% and -8.89%
16,Nn1cnnc1,-3.98%
17,Oc1cccc(Cl)c1Cl,0.417%
18,CN(C)C(=O)Nc1ccc(Cl)cc1,-16.9% and 1.13%
19,Nc1ccccc1-c1ccccc1,-2.88%
20,Cc1cc(-c2ccc(N)c(C)c2)ccc1N,-1.36% and 7.56% and 13.5%
